PubChem BioAssay (NCI)
Where “and” joins values, the source holds several entries; their conditions need not be identical. Equal entries are not always repeated. About 83,000 compounds went through this panel and 20% of them were active in at least one assay; those are over-represented in the sample as a whole.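 Single-dose data. Exposure time 48 hours. Values below 10 considered active.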 Calls of active or inactive are those of the source.

What follows are molecules tested on IGROV1 ovarian (assay: NCI-60 one-dose screen, 48 h (100 = growth as untreated, 0 = no growth, -100 = all killed)). Conditions: 10 µM.
Procedure: Growth inhibition of the IGROV1 human tumor cell line is measured as a screen for anti-cancer activity. Cells are grown in 96 well plates and exposed to the test compound for 48 hours. Compounds are tested at a single concentration, which is 10^-5 M for most compounds. The reported endpoint is percent growth (GI% or GIPRCNT), where numbers from 0 - 100% represent growth inhibition, and numbers from -100% - 0 represent cell death. For example, a value of 40 represents 60% growth inhibition. A value of 0 means no net growth occurred over the course of the experiment. A value of -40 indicates 40% of cells at the beginning of the experiment died by the end of the experiment. A value of -100 means all cells are dead at the end of the experiment.
NCI-60 Human Tumor Cell Lines Screen was performed using the standard one-dose NCI protocol, which is described in more detail at https://dtp.cancer.gov/discovery_development/nci-60/default.htm.
Compounds with GIPRCNT values below 10 were considered active. Activity score was based on GIPRCNT using the following formula: […]
Score is 0 for GIPRCNT values of 100 or above, 50 for GIPRCNT values of 0, and 100 for GIPRCNT values of -100.

Row | SMILES | growth
1 | COc1ccc(Cl)cc1C(=O)NCCc1ccc(S(=O)(=O)NC(=O)NC2CCCCC2)cc1 | 119% (inactive) and 99.4% (inactive)
2 | Cc1[nH]c(-c2nc3ccccc3[nH]2)c(C)c1C(=O)NC(C)C1CCCCC1 (stereo not given) | 90.9% (inactive)

Same assay, conditions: 10 µM unless noted

Row | SMILES | growth
3 | CC(C)(C)c1ccc(O)c(CNC2CCCCC2)c1 | 97.7% (inactive) and 92% (inactive)
4 | CCc1c(CC(=O)O)c2cc(C)ccc2n1Cc1ccc(Cl)cc1 | 92.3% (inactive)
5 | COc1cc(Nc2nc3ccccc3nc2NS(=O)(=O)c2ccc(NC(=O)c3ccc(C)c(OC)c3)cc2)cc(OC)c1 | 6.75% (active) and -30.1% (active)
6 | O=C(Oc1cccc(OC(=O)c2ccccc2)c1)c1ccccc1 | 109% (inactive)
7 | CCC(=O)C(CC)c1cccc(OC)c1 (stereo not given) | 107% (inactive)
8 | OCc1ccccn1 | 116% (inactive)
9 | O=C1C2=C(C(=O)c3ccccc31)C(O)(S(=O)(=O)O)C(O)(S(=O)(=O)O)C1N=CC=CC21 (stereo not given) | 33% (inactive) and -16.2% (active)
10 | CC1(C)[C@@H](OC(=O)CCC(=O)O)CC[C@]2(C)[C@H]3C(=O)C=C4[C@@H]5C[C@@](C)(C(=O)O)CC[C@]5(C)CC[C@@]4(C)[C@]3(C)CC[C@@H]12 | 105% (inactive) and -35.8% (active)
11 | COc1ccc2c(=O)cc(-c3ccccc3)[nH]c2c1 | 33.2% (inactive)
12 | O=C1OC(Oc2ccc(Br)cc2)(c2ccccc2)c2ccccc21 (stereo not given) | 79.7% (inactive) and 81.3% (inactive)
13 | CN(C)c1ccc(/C=C(\C#N)c2ccccc2)cc1 | -39.9% (active) and 52.4% (inactive) and 43.5% (inactive)
14 | CC(/C=N/N1C(=O)c2ccccc2C1=O)c1ccccc1 (stereo not given) | 98.6% (inactive)
15 | O=C1c2ccccc2C(=O)N1/N=C/c1ccc2c(c1)OCO2 | 101% (inactive)
16 | O=S(=O)(Nc1ccccc1)C1CCCCC1 | 105% (inactive) and 127% (inactive)
17 | CCOC(=O)c1c(C)oc(C)c(C(=O)OCC)c1=O | 114% (inactive) and 94.7% (inactive)
18 | N#CCCOc1ccccc1 | 102% (inactive)
19 | COc1ccccc1NC(=O)OCC#CCOC(=O)Nc1ccccc1OC | 108% (inactive) and 83.5% (inactive)
20 | Oc1nc(NCCc2ccccc2)sc1/C=C1\C=Nc2ncccc21 | 25.6% (inactive) and 14% (inactive)

Row | SMILES | growth
21 | O=CC(O)C(O)C(O)CO (stereo not given) | 105% (inactive)
22 | Nc1ncnc2c1ncn2C1CC(O)C(CO)O1 (stereo not given) | 116% (inactive)
23 | COc1ccc(NC(=S)Nc2ccccn2)cc1 | 106% (inactive)
24 | COc1cc(C(=O)c2ccc3c(c2)OCO3)cc(OC)c1OC | 11.1% (inactive) and 30.7% (inactive)
25 | OC1CCC(Oc2cccc3cnc(Nc4ccc5nc[nH]c5c4)nc23)CC1 (stereo not given) | 19.1% (inactive) and 52.3% (inactive)
26 | O=C(CCc1ccc(O)cc1)N/N=C/c1cc(Br)ccc1O | 62.5% (inactive)
27 | NC(=O)c1ccccc1OCC(O)CO (stereo not given) | 108% (inactive)
28 | CC1=C(/C=C/C(C)=C/C=C/C(C)=C/C(=O)Nc2ccc(O)cc2)C(C)(C)CCC1 | -0.235% (active)
29 | O=C(O)CSCc1nc2ccccc2[nH]1 | 109% (inactive)
30 | CCC(C)C1(C2CCCC2)NC(=O)NC1=O (stereo not given) | 117% (inactive) and 119% (inactive)
31 | Cc1ccc(-c2noc(CC(=O)c3ccc([N+](=O)[O-])cc3)n2)cc1 | 104% (inactive)
32 | CN(C)CCCN1c2ccccc2Sc2ccc(Cl)cc21 | 69.7% (inactive) and 63.4% (inactive)
33 | CN(C)c1ccc(C(=C2C=CC(=[N+](C)C)C=C2)c2ccccc2Cl)cc1 | -81.1% (active) and -67.1% (active)
34 | Nc1n[nH]c(=S)n1-c1ccc(Cl)cc1 | 110% (inactive)
35 | CC(C)Cc1ccc(C(C)C(=O)NCc2ccc(Cn3c(=O)sn(CCCI)c3=O)cc2)cc1 (stereo not given) | 88.2% (inactive) and -82.1% (active)
36 | CC(C)(O)Cn1cc(-c2ccc3nc(OC4CC4)ccc3c2)c2c(N)ncnc21 | 74% (inactive) and 42.2% (inactive)
37 | CCN(CC)CCC(CNc1ccnc2cc(Cl)ccc12)c1ccc(OC)cc1 (stereo not given) | 52.3% (inactive) and 38% (inactive)
38 | Cc1ccc(-c2noc(C)n2)cc1 | 102% (inactive)

Same assay, conditions: 100 µM

Row | SMILES | growth
39 | COc1ccc(Cl)cc1C(=O)NCCc1ccc(S(=O)(=O)NC(=O)NC2CCCCC2)cc1 | 69.2% (inactive)
40 | Cc1[nH]c(-c2nc3ccccc3[nH]2)c(C)c1C(=O)NC(C)C1CCCCC1 (stereo not given) | -67.8% (active)
